Screens (PubChem BioAssay)
Tau ThT inhib: qHTS for Inhibitors of Tau Fibril Formation, Thioflavin T Binding | Microtubule-associated protein tau (Homo sapiens), P10636 | recombinant tau K18 P301L, heparin-induced fibrillization, ThT fluorescence | Potency, µM (series often up to 57.4 µM), for inactives: at the top dose activity, negative = inhibition, actives largely listed as inhibitors | 270,000 compounds, 2.1% hits; also: nearly all actives have a fitted effect of over 55% in size
Target sequence (P10636 561-689 P618L limits assumed): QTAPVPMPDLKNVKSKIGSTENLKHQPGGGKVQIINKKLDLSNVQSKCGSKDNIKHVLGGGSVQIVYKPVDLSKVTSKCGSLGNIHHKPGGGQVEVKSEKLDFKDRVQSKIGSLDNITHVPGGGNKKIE
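K18 P301L tau (15 uM + 0.24 uM Alexa 594-tagged), heparin 20 uM, NaOAc pH 7, 6 h 37 C; ThT 30 uM, 1 h RT, ex 450/em 510 nm.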
JMJD2E inh: qHTS Assay for Inhibitors of Human Jumonji Domain Containing 2E (JMJD2E) | Lysine-specific demethylase 4E (Homo sapiens), B2RXH2 | JMJD2E catalytic domain, FDH-coupled NADH fluorescence (FDH is formaldehyde dehydrogenase) | Potency, µM (top dose mostly 57.1 µM), for the others: at the highest dose activity change, negative = inhibition, hits mostly inhibitors | 230,000 compounds, 1.6% hits; active = well fitted inhibition curve with a large enough effect, not every such curve was filed as active; inconclusive = small, poorly fitted or top-dose-only effect, or another doubt; inactive = no such curve, though single readings can be large or run the other way;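 also: 0% = wells with enzyme and -100% = buffer wells without enzyme; nearly all actives have a fitted effect of over 50% in size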
Tau fibril FP: qHTS for Inhibitors of Tau Fibril Formation, Fluorescence Polarization | 280,000 compounds, 0.39% hits | Microtubule-associated protein tau (Homo sapiens), P10636 | Potency, µM (top dose mostly 57.7 µM), without a hit: at the top dose activity, negative = inhibition, usual class: inhibitors | K18 P301L tau heparin fibrillization, Alexa594 FP, 6 h; also: nearly all actives have a fitted effect of over 55% in size
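FP of Alexa 594-tau after heparin (20 uM) induction. Substrate: human K18 P301L, 15 uM unlabeled, 0.24 uM labeled. Buffer 100 mM sodium acetate pH 7. 6 hr, 37 C.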
Tau fluor cs: Counterscreen qHTS for Inhibitors of Tau Fibril Formation, Fluorescence Polarization; 280,000 compounds, 0.93% hits; tau K18 P301L (four-repeat tau fragment) Alexa594 fluorescence, heparin fibrillization; Potency, µM (doses to about 57.7 µM), for inactives: at the top dose activity change, negative = decrease; also: nearly all actives have a fitted effect of over 55% in size
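Human K18 P301L tau (15 uM unlabeled plus 0.24 uM Alexa 594-labeled, final) in 100 mM sodium acetate pH 7 was mixed with compound and 20 uM heparin and incubated 6 hr at 37 C.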
GoLoco inh red: qHTS Assay for Inhibitors of RGS12 GoLoco Motif Activity (Red Fluorophore); Guanine nucleotide-binding protein G(i) subunit alpha-1 (Homo sapiens), P63096; Gai1:RGS12 GoLoco peptide FP, rhodamine, 10 min; Potency, µM (series often up to 61.6 µM), for the others: at the top dose activity, negative = inhibition, most hits filed as inhibitors; 230,000 compounds, 0.44% hits; active = well fitted inhibition curve with a large enough effect, not every such curve was filed as active; inactive = no such curve, though single readings can be large or run the other way; also: nearly all actives have a fitted effect of over 30% in size
Target sequence (P63096 whole entry, looked up): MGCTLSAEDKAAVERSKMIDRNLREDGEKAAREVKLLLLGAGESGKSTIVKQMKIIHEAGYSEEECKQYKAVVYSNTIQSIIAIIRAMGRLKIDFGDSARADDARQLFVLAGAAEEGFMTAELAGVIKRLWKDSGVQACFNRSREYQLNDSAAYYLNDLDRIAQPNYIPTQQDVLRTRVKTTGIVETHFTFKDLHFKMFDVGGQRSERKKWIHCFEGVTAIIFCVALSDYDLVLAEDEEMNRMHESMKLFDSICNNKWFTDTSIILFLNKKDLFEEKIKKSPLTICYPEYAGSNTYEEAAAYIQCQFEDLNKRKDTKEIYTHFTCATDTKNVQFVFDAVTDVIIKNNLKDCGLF
* hit, by the source's call; u = inconclusive; x = not tested or not shown; ! = not confirmed by another sample; [ ] = another dose, or the depositor's remark. Rows were chosen to be rich in hits. Some 3.4% of all compounds tested hit in one or more screens of this group. Unless noted, calls follow the shape of the dose curve; as a rule, active = well fitted curve in the direction sought with a large enough effect; inconclusive = small, poorly fitted or top-dose-only effect, or another doubt; inactive = no such curve, though single readings can be large; an effect the other way counts as inactive or inconclusive. Unless noted, % is scaled to controls: 0 for no effect and ±100 for the full control effect; potency is read from the fitted curve at half-maximal effect.

SMILES	Tau ThT inhib	JMJD2E inh	Tau fibril FP	Tau fluor cs	GoLoco inh red
Cc1ccc(S(=O)(=O)CCC(=O)Nc2cccc([N+](=O)[O-])c2)cc1	-3.6%	4.8%	-8.4%	-13.4%	8.9%
O=C1c2ccccc2-c2nnc(-c3ccc(O)cc3)cc21	5.01µM*	2.7%	15.0%	u	-2.5%
CCOC(=O)c1c(C)[nH]c(C2=NNC(=Nc3ccccc3)SC2)c1C	3.98µM*	-8.2%	u	7.94µM*[quencher]	x
COc1cc(-c2nnc(SCCOc3ccc(C)c(Cl)c3)o2)cc(OC)c1OC	3.5%	x	u	-7.4%	x
O=C(Nc1ncccn1)c1cc([N+](=O)[O-])cc([N+](=O)[O-])c1	3.4%	-9.3%	-0.4%	8.2%	-9.0%
CCOC(=O)c1c(-c2cccc3ccccc23)csc1NC(=O)C1C2CCC(O2)C1C(=O)O (stereo not drawn)	-17.0%	u	-9.7%	-4.4%	-5.0%
CCCCOC(=O)c1ccc(NC(=O)c2c(OC)cccc2OC)cc1	-9.1%	-4.1%	-4.5%	-17.2%	8.9%
COc1ccc(C(CC(=O)Nc2ccc(C)cn2)N2Cc3ccccc3C2=O)cc1OC (stereo not drawn)	7.1%	x	-6.8%	2.1%	x
CCOCCCNC(=O)/C(C#N)=C/c1ccc([N+](=O)[O-])o1	14.1µM*	34.9%	u	-28.1%	35.0%
COc1ccccc1CNc1ccc(N2CCCCC2)cc1	22.4µM*	20µM*	u	u	-6.4%
COc1cccc(CNc2ccc(N3CCCCC3)cc2)c1OC	14.1µM*	11.2µM*	u	u	-25.1%
CCOc1cccc(=O)c2c(C)n(-c3ccc(C(=O)O)cc3)c(C)c12	u	u	-9.1%	-10.5%	-6.8%
O=C(O)c1cc(Br)ccc1NN=C1CCCCC1	20µM*	u	-14.1%	-21.9%	-9.8%
CC(=O)c1ccc(NC2=C(N3CCOCC3)C(=O)c3ccccc3C2=O)cc1	u	-8.9%	-9.0%	u	-5.1%
CCOC(=O)C1CCN(C(=O)Cn2ncc3c4ccccc4n(Cc4ccccc4)c3c2=O)CC1	-9.4%	x	6.6%	-1.2%	x
Cc1[nH]c(C(=O)N/N=C/c2ccc(N(C)C)cc2)c(C)c1C(=O)N/N=C/c1ccc(N(C)C)cc1	2.24µM*	u	-0.5%	u	8.9%
CCOc1ccc(-c2csc(/C(C#N)=C\c3ccc(O)c([N+](=O)[O-])c3)n2)cc1	1.26µM*	3.4%	u	7.08µM*[quencher]	16.2%
CC1=CC2=NC(=O)/C(=C\c3cc(C)n(-c4ccccc4)c3C)C(=N)N2O1	u	-186.2%	-8.8%	-15.6%	0.1%
COc1cc(/C=N/c2oc(-c3ccccc3)cc2C#N)ccc1O	15.8µM*	u	8.7%	u	193.6%
COc1cccc(Cc2nc3ccccc3nc2SCC(=O)NCCc2ccccc2)c1	-7.6%	x	-3.2%	-8.4%	x
CC(C)Cn1cc(C(=O)N2CCOCC2)c2c3ccccc3n(C)c2c1=O	-8.5%	5.1%	-5.8%	-18.2%	x
COCCCNC(=O)c1c(NC(=O)Cc2coc3c(C)c(C)ccc23)sc2c1CCCC2	u	x	6.6%	-28.4%	x
CCCCOc1ccc(C2=NC(c3ccncc3)=Nc3ccc(OCC)cc3N2)cc1	u	x	17.9%	u	x
CC1(C)CC(Nc2ccc(Nc3ccccc3)cc2)CC(C)(C)N1	u	7.7%	u	28.2µM*[quencher]	-1.4%[14.2 µM]
CCOc1ccc(CC(=O)NCCc2csc(-c3ccc(C)cc3)n2)cc1	-11.7%	x	9.0%	-8.7%	x
NC(=S)N/N=C/c1cccc(O)c1O	u	35.5µM*	-0.9%	-8.1%	11.4%
COc1ccccc1/C=C/c1nc(C#N)c(NCCc2ccccc2)o1	u	x	u	3.55µM*[quencher]	x
O=C(C1=C[C@@H]2[C@H]3C(=O)N(c4ccccc4Cl)C(=O)[C@H]3[C@@H](C(=O)c3ccc(Cl)cc3)N2C=C1)c1ccccc1	22.4µM*	u	-9.4%	u	93.8%
O=C(CCCn1c(SCC(=O)c2ccc(O)c(O)c2)nc2ccccc2c1=O)NCC1CCCO1 (stereo not drawn)	u	8.91µM*	6.7%	-29.4%	-15.4%
CCc1c(C)sc2nc3c(C(=O)N4CCOCC4)cc(C(=O)c4ccccc4O)cn3c(=O)c12	-15.2%	6.6%	-3.7%	-10.1%	10.6%
